Measurements: PubChem BioAssay (NCI)
Compounds without any hit were thinned out: in the full panel of roughly 79,000, 15% have a hit. Unmarked numbers belong to inactive results. Calls of active or inactive are those of the source. No stated cut-off is given here; in the data, active means growth inhibition above about 70%; inactive means the rest.

Assays:
[1] = NCI Yeast Anticancer Drug Screen. Data for the rad50 strain (AID 155);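 further: 0% = growth of vehicle-only cultures of the same strain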; conditions: S. cerevisiae rad50 strain growth inhibition; at 50.0 µM; stronger effect = higher value
Method in brief: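 Vehicle-treated cultures provide the reference for the growth inhibition reported for compound-exposed, repair-deficient yeast.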

[2] = NCI Yeast Anticancer Drug Screen. Data for the mec2-1 strain (AID 157); conditions: S. cerevisiae mec2-1 strain, at 50.0 µM, stronger effect = higher value
Method in brief: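 Yeast mec2-1 mutant treated with compound. Readout: growth inhibition vs vehicle controls.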

[3] = NCI Yeast Anticancer Drug Screen. Data for the sgs1 mgt1 strain (AID 161);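 further: 0% = growth of cultures given vehicle only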; conditions: S. cerevisiae sgs1 mgt1 strain, at 50.0 µM, stronger effect = higher value
Method in brief: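 Inhibition of yeast growth, normalised to vehicle-treated controls, is reported for a strain bearing genetic alterations in DNA damage repair.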

[4] = NCI Yeast Anticancer Drug Screen. Data for the cln2 rad14 strain (AID 165);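 further: 0% = growth equal to vehicle treated cultures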; conditions: S. cerevisiae cln2 rad14 strain, at 50.0 µM, stronger effect = higher value
Method in brief: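 cln2 rad14 yeast strain; compound exposure; growth inhibition read vs vehicle controls.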

[5] = NCI Yeast Anticancer Drug Screen. Data for the bub3 strain (AID 167); conditions: S. cerevisiae bub3 mutant strain, at 50.0 µM, stronger effect = higher value
Method in brief: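 Mutant yeast screening strain plus compound; vehicle-treated cultures serve as the 0% inhibition reference.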

[6] = NCI Yeast Anticancer Drug Screen. Data for the mlh1 rad18 strain (AID 175); conditions: S. cerevisiae mlh1 rad18 strain growth inhibition; at 50.0 µM; stronger effect = higher value
Method in brief: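 Yeast w/ defined DNA-repair lesions; compound exposure; growth vs vehicle controls → % inhibition.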

| Compound | growth inhibition [1] [%] | growth inhibition [2] | growth inhibition [3] [%] | growth inhibition [4] [%] | growth inhibition [5] [%] | growth inhibition [6] [%] |
| --- | --- | --- | --- | --- | --- | --- |
| CC1COC(C(C)C)(C(C)C)O1 (stereo unspecified) | -8.6 | -30.1% | -4.2 | -10 | -2.7 | 22.4 |
| CC(=O)NNC(=S)/N=C\c1c(O)c2ccccc2oc1=O | -50.5 | -45.6% | -34.2 | -13.2 | -38.5 | -37.9 |
| CC(=O)Nc1ccc(I)cc1 | 40.7 | 3.2% | 15.2 | -0.8 | -7.65 | 21.9 |
| CC(O)(C(=O)O)C(NC(=O)c1ccccc1)C(=O)O (stereo unspecified) | 12.2 | 6.2% | -2.5 | 6.3 | 11.1 | 2.45 |
| O=C(Nc1cccc2ccccc12)OCC1CC1 | -4 | 22.8% | -4.55 | -6.2 | -34.9 | -4.4 |
| COc1ccc(CSc2nc3ccccc3nc2-c2cccs2)cc1 | -16.2 | -39.2% | -43.8 | -1.35 | -24.9 | -54.8 |
| COC(=O)C1CCc2c(OC)ccc(OC)c2C1=O (stereo unspecified) | -2.75 | -4.7% | -3.65 | 20.5 | -2.45 | -7.95 |
| C=CCC(=O)OCc1cc2c(cc1Br)OCO2 | -26.8 | -17.2% | -8.35 | -10.6 | 54.5 | 5.85 |
| Cn1c([N+](=O)[O-])cnc1CN1CCN(CCO)CC1 | -2.9 | -6.95% | -39.1 | 26.7 | -20.3 | 3 |
| CCn1c(=O)c(C#N)c2n(CC)c3ccccc3n2c1=O | 39.5 | 13.8% | 19.4 | 10.2 | 20.9 | 30 |
| C[n+]1cc(I)cc2ccccc21 | 3.85 | -3.45% | -9.55 | -0.2 | 4.05 | 5.05 |
| COC(=O)c1ccccc1C1CN=NC12Cc1cccc(C)c1C2=O (stereo unspecified) | 26.6 | 20.2% | 64.8 | 43.1 | 28.9 | 52.6 |
| Cn1cnc2cc3c(cc2c1=O)nc1n3CCCC1 | -1.7 | -2.5% | -12.6 | -12.4 | -6.75 | -6.8 |
| CCCCC(CC)/C(C)=N/NC(N)=O (stereo unspecified) | 4.7 | 9.55% | -5.3 | -9.1 | -1.15 | -11.5 |
| C=CC1(c2ccc3ccccc3c2)OCC(CC)(CC)CO1 | -18.1 | 7.15% | -3.6 | -4.7 | 7.75 | 21.5 |
| CCCCSc1ccc2n(C)c(-c3ccc(/C=N\NC(=O)c4ccc(C(=O)N/N=C\c5ccc(-c6c[n+]7cc(SCCCC)ccc7n6C)cc5)cc4)cc3)c[n+]2c1 | -15.8 | -14.7% | -17.9 | -8.45 | -7.1 | -1.65 |
| CC(C)N(C(=O)/C=C/C(=O)N(C(C)C)C(C)C)C(C)C | 3.7 | 27.1% | -1.7 | -2.05 | 18.8 | -9.6 |
| CCc1c2c(cc3c1CC1(C3)Cc3cc4c(c(C(=O)OC)c3C1)CCCC4)CCCC2 (stereo unspecified) | -18.8 | -16.4% | -20.8 | 9.65 | -14 | -25.9 |
| CC1(C)CC(N2CCN(C3CC(C)(C)NC(C)(C)C3)CC2)CC(C)(C)N1 | -12.7 | -19.6% | -18.8 | -8.3 | -14.2 | -29.6 |
| COc1ccc(N=C(C)C2C(=O)c3ccccc3C2=O)cc1 | 44 | -21.9% | -10.2 | 13.7 | 16.6 | -30.7 |
| CC(C)Oc1ccc(C(=O)OCCC(C)N2CCCC2)cc1 (stereo unspecified) | 40.9 | 36.7% | 53.2 | 31.5 | 46.4 | 27.9 |

| Compound | growth inhibition [1] [%] | growth inhibition [2] | growth inhibition [3] [%] | growth inhibition [4] [%] | growth inhibition [5] [%] | growth inhibition [6] [%] |
| --- | --- | --- | --- | --- | --- | --- |
| CC(=O)NC(Cc1cc(I)c(OC(C)=O)c(I)c1)C(=O)O (stereo unspecified) | -4.85 | -16.8% | 3.45 | 6 | 12.4 | -0.6 |
| Nc1ccccc1/C(O)=C1/CCOC1=O | 0.6 | -23.6% | 2.15 | 1.5 | 15.3 | -3.2 |
| O=c1[nH]c2ccccc2nc1/C=C/n1c(=S)[nH]c2ccccc21 | -31.4 | -28.2% | -46.4 | -16.6 | -33.5 | -20.7 |
| O=S(=O)(C(=C(c1ccccc1)c1ccccc1)c1ccccc1)c1ccccc1 | 42.1 | 99.5% (active) | 19.9 | 17.8 | 6.35 | 68 |
| CC1=C(C(=O)Nc2ccc([N+](=O)[O-])cc2)C(c2cccc([N+](=O)[O-])c2)C(C(=O)Nc2ccc([N+](=O)[O-])cc2)=C(C)N1 | -9.25 | -4.4% | 12.9 | -17.1 | -15.3 | -15.1 |
| CC1(C)CCC2(C(=O)OC3OC(CO)C(O)C(O)C3O)CCC3(CO)C(=CCC4C5(C)CC(O)C(O)C(C)(C(=O)OC6OC(CO)C(O)C(O)C6O)C5CCC43C)C2C1 (stereo unspecified) | 2.3 | 4.45% | 17.6 | 23.2 | 19.3 | -92.2 |
| CCN1c2ccccc2CC(C#N)(CCN(C)C)c2ccccc21 (stereo unspecified) | 1.5 | 5.45% | 2.65 | -10.8 | 6.95 | -0.35 |
| COc1ncnc2ccccc12 | -30.9 | -16.8% | -20.8 | -32.8 | -25.2 | -25.1 |
| Fc1ccc(CC(F)F)cc1 | -2.55 | -6.2% | 14.4 | 4.6 | -23.6 | 3.25 |
| CC1CCCCC(=O)N1 (stereo unspecified) | 11.6 | 13.4% | 27.7 | 5.1 | 18.6 | -1.35 |
| CCOc1ccccc1NC(=O)C(=O)Cc1nc2ccccc2s1 | -2.65 | 6.1% | -2 | -6.75 | -0.75 | 2.9 |
| O=C(c1ccccc1)c1ccc(N2CCOCC2)cc1 | -29.4 | -44.9% | 24.4 | 4.75 | -7.85 | -5.7 |
| Cc1cc(N(CCC#N)S(=O)(=O)c2ccccc2)ccc1/C=C1\N=C(c2ccc(Cl)cc2)OC1=O | -4.5 | 6.9% | 7.8 | -18.6 | -2.7 | 17.4 |
| NC1=Nc2ncccc2C(=O)NN1 | -17.4 | 19.5% | 8.1 | 17.8 | 12.7 | 24.8 |
| C=CCOc1cc2c(cc1Cc1ccc3c(c1)OCO3)OCO2 | -6.85 | -7.75% | -7.9 | 9.25 | 7.5 | -3.05 |
| O=c1c2ccccc2[nH]c2ccc(O)cc12 | 1.45 | -7.95% | 4.8 | -3.25 | 3.2 | 16.4 |
| CN1CN(C)C(c2ccncc2)=C1c1ccncc1 | -36 | -47.5% | -29.9 | -0.5 | -58.3 | -19.5 |
| CCOC(=O)Nc1cc2c(c(N)n1)N=C(CN(C)c1ccccc1)CN2 | 22.9 | 6.15% | 59.5 | 16.3 | 35 | 30.3 |
| CC(=O)OC(CCN(C)C)c1ccccc1 (stereo unspecified) | -1.35 | -7.5% | 0.6 | -34.1 | 24 | -5.45 |
| O=C1C(n2ccc(=O)[nH]c2=O)CCN1CCCl (stereo unspecified) | 0.2 | 1.35% | 2.65 | -23.5 | 14.1 | 12.5 |
